Reference: PubChem BioAssay (NCI)
Compounds without any hit were thinned out: in the full panel of roughly 79,000, 15% have a hit. Rule as the data show it: active = growth inhibition above about 70%; inactive = the rest.

Legend:
[1] = NCI Yeast Anticancer Drug Screen. Data for the rad50 strain (AID 155);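 also: 0% = growth of vehicle-only cultures of the same strain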; conditions: S. cerevisiae rad50 strain growth inhibition; at 50.0 µM; hits give high values
In short: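 Yeast carrying a defined DNA repair defect were exposed to test compounds, and growth was compared with vehicle-treated controls to give percent inhibition.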

[2] = NCI Yeast Anticancer Drug Screen. Data for the mec2-1 strain (AID 157); conditions: S. cerevisiae mec2-1 strain, at 50.0 µM, hits give high values
In short: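 Cells of the genetically defined mec2-1 yeast strain are incubated with test compound. Inhibition of growth is calculated against vehicle-treated controls.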

[3] = NCI Yeast Anticancer Drug Screen. Data for the sgs1 mgt1 strain (AID 161);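 also: 0% = growth of cultures given vehicle only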; conditions: S. cerevisiae sgs1 mgt1 strain, at 50.0 µM, hits give high values
In short: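 Test agents were incubated with a DNA-repair-mutant yeast strain. Growth was then read and compared against vehicle-treated controls.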

[4] = NCI Yeast Anticancer Drug Screen. Data for the cln2 rad14 strain (AID 165);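 also: 0% = growth equal to vehicle treated cultures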; conditions: S. cerevisiae cln2 rad14 strain, at 50.0 µM, hits give high values
In short: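 The screen exposed genetically defined yeast (cln2 rad14) to test compounds and scored growth inhibition relative to vehicle-treated controls.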

[5] = NCI Yeast Anticancer Drug Screen. Data for the bub3 strain (AID 167); conditions: S. cerevisiae bub3 mutant strain, at 50.0 µM, hits give high values
In short: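 Compounds were applied to a genetically altered yeast strain carrying a cell-cycle control defect. Growth inhibition was scored against vehicle-treated controls.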

[6] = NCI Yeast Anticancer Drug Screen. Data for the mlh1 rad18 strain (AID 175); conditions: S. cerevisiae mlh1 rad18 strain growth inhibition; at 50.0 µM; hits give high values
In short: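 Compound-treated yeast growth, normalised to vehicle controls. Strain bears defined DNA repair mutations.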

Measured: growth inhibition

NC(=O)c1c[nH]c(=O)cc1O
inactive: [1] -5.35% | [2] -13.6% | [3] 50.2% | [4] 18.8% | [5] 7.3% | [6] 0%

O=[N+]([O-])C1C2C=CC(C2)[C@H]1c1ccco1 (stereo partly specified)
inactive: [1] -7.85% | [2] -15.2% | [3] -24.7% | [4] 20.2% | [5] -14.8% | [6] -4.95%

O=C(/C=C/c1cccs1)c1ccc(Cl)cc1
inactive: [1] -26.6% | [2] -41.3% | [3] -9.45% | [4] -2.8% | [5] 2.2% | [6] -4.35%

Cc1cc(NC(=S)Nc2ccccc2)c(NC(=S)Nc2ccccc2)cc1C
inactive: [1] 2.1% | [2] -25.2% | [3] 1.55% | [4] 6.7% | [5] 3.2% | [6] 3.2%

N#CCCC1(CCC#N)CCCCCCC(CCC#N)(CCC#N)C(O)C1O (stereo unspecified)
inactive: [1] 10.8% | [2] -12% | [3] -6.45% | [4] 3.15% | [5] -15.2% | [6] -46.2%

CCOC(=O)CCC(=O)Oc1cccc2c1C(=O)c1c(OC(=O)CCC(=O)OCC)cccc1C2=O
inactive: [1] 40.5% | [2] 37% | [3] 9.8% | [4] 17.2% | [5] 6.45% | [6] 47.7%

CC(=O)c1c(C)cc2cccc(OC3OC(CO)C(O)C(O)C3O)c2c1O (stereo unspecified) (tested in a mixture with another compound)
inactive: [1] 9.1% | [2] 8.2% | [3] -18.6% | [4] 0% | [5] -7.25% | [6] -56.3%

C[Si](C)(C)c1ccc2c(c1O)C(=O)c1ccccc1C2=O
inactive: [1] 10.6% | [2] 16.9% | [3] 31.9% | [4] 53.6% | [5] -1.15% | [6] 3.3%

COc1ccc(C#CCC(OC2OC(CO)C(O)C(O)C2O)C(O)c2ccc(OC)c(OC)c2)cc1OC (stereo unspecified)
inactive: [1] -0.15% | [2] -7.55% | [3] -6.95% | [4] 12% | [5] -17.2% | [6] -15.9%

O=C(CCCC(=O)Nc1cccc([N+](=O)[O-])c1)CC(=O)c1ccc([N+](=O)[O-])cc1
inactive: [1] -2.7% | [2] -1.25% | [3] -8.2% | [4] -4.15% | [5] -14.6% | [6] 8%

Cc1ccc(-n2cnc3sc4c(c3c2=O)CCCC4)cc1
inactive: [1] -12.2% | [2] -10.7% | [3] 0.7% | [4] -9.7% | [5] -7.65% | [6] -16.5%

COC(=O)CC(C)(O)CCCC(C)C (stereo unspecified)
inactive: [1] 11.2% | [2] -5.15% | [3] 16.9% | [4] -17.9% | [5] 3.9% | [6] -14.2%

O=Cc1cccc(OC(=O)Nc2ccccc2)c1
inactive: [1] 39% | [2] 24.8% | [3] 24.5% | [4] -17.5% | [5] 17.1% | [6] 0.95%

COc1cccc(-c2nnc(-c3cccc(OC)c3)o2)c1
inactive: [1] 25.4% | [2] -12.1% | [3] 16.6% | [4] 1.95% | [5] 25.5% | [6] 0.2%

O=C(O)/C(=C/C=C/c1ccccc1)c1csc(-c2nc(/C(=C\C=C\c3ccccc3)C(=O)O)cs2)n1
inactive: [1] 22% | [2] 13.3% | [3] 19.4% | [4] 16.9% | [5] 19.1% | [6] 9.15%

CC(=O)c1cccc(NC(=O)c2cccc(Cl)c2)c1
inactive: [1] -1.9% | [2] -4.3% | [3] 24.5% | [4] -16.1% | [5] 20.4% | [6] 20.9%

O=C1C(OCc2ccccc2)=C(c2ccccc2)C(=O)N1c1ccccc1
inactive: [1] -1.75% | [2] -13.2% | [3] 2.2% | [4] 24.8% | [5] -11.6% | [6] -9.75%

Cc1ccc(C(C)C)cc1NC(=O)c1c(Cl)c(Cl)c(Cl)c(Cl)c1C(=O)O
inactive: [1] 14.6% | [2] 9.8% | [3] 23.9% | [4] -32.4% | [5] 6.45% | [6] 23.3%

Cc1nc(N)[nH]c(=O)c1Cc1ccc(Cl)cc1Cl
inactive: [1] -1.65% | [2] -1.15% | [3] -5.7% | [4] -44.4% | [5] -12.6% | [6] 8.55%

O=[N+]([O-])c1ccc(C2NC(c3ccccc3)c3c(ccc4ccccc34)O2)cc1 (stereo unspecified)
inactive: [1] 41% | [2] 2.75% | [3] 23.8% | [4] -1.35% | [5] -0.25% | [6] 4.3%

O[C@H]1[C@H]2c3cc4c(cc3CN3CCC(C[C@@H]1O)[C@H]23)OCO4 (stereo partly specified)
inactive: [1] 3.05% | [2] -6.5% | [3] 9.65% | [4] 20.3% | [5] 3.4% | [6] 9.3%

CC1CC2C3(C1)CC(C(=O)OC3=O)C2(C)C (stereo unspecified)
inactive: [1] -3.4% | [2] -11.4% | [3] -7.35% | [4] -37.4% | [5] -2.1% | [6] 23.4%

N#CC(=Nc1ccccc1)c1cccc(Br)c1
inactive: [1] 34.5% | [2] 5.05% | [3] 18.9% | [4] 15.4% | [5] 21.4% | [6] 28.4%

CC(O)CCC(C)(C)[N+](=O)[O-] (stereo unspecified)
inactive: [1] 3.15% | [2] -6.85% | [3] 0.1% | [4] 10.8% | [5] 0.25% | [6] -0.9%

CCOC(=O)c1ccc(CCCN)cc1
inactive: [1] -17.8% | [2] -13.2% | [3] 12.9% | [4] -28.2% | [5] -10% | [6] 0.65%

CCCCCCCCCc1ccc(COCC)cc1
inactive: [1] -9.55% | [2] 11.9% | [3] 7.05% | [4] -16% | [5] 22.1% | [6] 9.55%

CC(=O)NNc1nc(C)c(C(/C=C/c2cccc([N+](=O)[O-])c2)=N/NC(=S)NN)s1
inactive: [1] 5.85% | [2] -5% | [3] 2.2% | [4] 4.35% | [5] 12.4% | [6] 12.1%

COC(=O)Nc1cccc(OC(=O)NC2CCCCC2)c1
inactive: [1] 12.1% | [2] 32.7% | [3] 15.1% | [4] 4.25% | [5] 33.8% | [6] 16.4%

O=C(Nc1cccc([N+](=O)[O-])c1)Oc1ccc(-c2ccccc2)cc1
inactive: [1] 17.9% | [2] 36.2% | [3] 18.5% | [4] -3.75% | [5] 57.7% | [6] 25.4%

CCOC(=O)c1cc2c(nc1NCc1ccccc1)C(=O)CCCC2
inactive: [1] 7.95% | [2] 22% | [3] 30.8% | [4] 10.3% | [5] 26.4% | [6] 17.6%

Oc1cc2cc(-c3ccccc3)[nH]c2c2ccccc12
inactive: [1] -11.1% | [2] -5.25% | [3] -1.3% | [4] 18.8% | [5] -2.1% | [6] 1.3%

O=C1C(=O)N(c2ccc(Cl)cc2Cl)C(=O)C(=O)C1c1nc2ccccc2s1
inactive: [1] 43.1% | [2] 29.7% | [3] 4% | [4] 24.2% | [5] 25.6% | [6] 29%

COc1nc2[nH]c(C)cc(=O)c2c2ccccc12
inactive: [1] 16.4% | [2] 14.8% | [3] 1.45% | [4] -26.8% | [5] -7% | [6] 2.8%

O=C1C=C2CCC[C@H]3OC(=O)C[C@@]23CC1
inactive: [1] 12.4% | [2] 16.2% | [3] 35.3% | [4] 28.4% | [5] -0.95% | [6] 27.4%

O=C(O)C1Cc2c([nH]c3ccccc23)C(CCCCO)N1 (stereo unspecified)
inactive: [1] -31.6% | [2] -7.85% | [3] -15.9% | [4] -15.4% | [5] -26.4% | [6] -11.3%

COc1cc(O)c(OC)c(O)c1C(C)=O
inactive: [1] -3.5% | [2] -11.2% | [3] -17.4% | [4] -19.7% | [5] 2.25% | [6] -0.65%

COCc1onc(-c2ccc(OC)cc2)c1-c1ccc(OC)cc1
inactive: [1] 8.25% | [2] 20.4% | [3] 3.6% | [4] 30.9% | [5] 49.4% | [6] 31.4%

CCc1nc(N)nc(-c2nc(N)nc(CC)c2C)c1C
inactive: [1] 10.8% | [2] -2.4% | [3] -8.4% | [4] -7.8% | [5] -29.4% | [6] 15.8%

Cc1cc(C)c(C(=O)OCCN(C)C)c(C)c1
inactive: [1] 10.8% | [2] 2% | [3] 9.9% | [4] -5.25% | [5] 0.5% | [6] -0.6%

O=Cc1ccc(/C=C2\NC(=O)NC2=O)cc1
inactive: [1] -6.25% | [2] -7.9% | [3] -26.9% | [4] -0.05% | [5] -9.3% | [6] -5.55%

O=C1CCC(c2nc3ccccc3o2)C(=O)N1 (stereo unspecified)
inactive: [1] -5.1% | [2] -20.5% | [3] -10.6% | [4] 0.65% | [5] -11.2% | [6] -13.7%
